# ± gives the standard deviation of the averaged measurements. The full data set covers some 6,200 targets. This sample favours those with the largest changes.
# Compound: Nc1ncnc2c1ncn2[C@@H]1O[C@H](COP(=O)(O)OP(=O)(O)NP(=O)(O)O)[C@@H](O)[C@H]1O [adenylyl imidodiphosphate]
# Test: NP40-soluble protein abundance relative to vehicle (solubility fold change) (ratio); higher = more soluble protein in presence of AMP-PNP
# In short: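 Crude Jurkat lysate, prepared by Dounce homogenisation, was exposed to eight concentrations from 0.1 to 10 mM for 10 min at room temperature and then 3 min at 37 °C. Solubilisation used 0.8% NP40 with benzonase for 60 min at 4 °C, followed by ultracentrifugation and TMT labelling of the supernatant for LC-MS/MS. After vsn normalisation of intensities, each value is the fold change against the detergent-processed vehicle within each replicate, across three independent experiments.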
# Chain of UniProt Q9P2N5 (Q9P2N5 whole entry): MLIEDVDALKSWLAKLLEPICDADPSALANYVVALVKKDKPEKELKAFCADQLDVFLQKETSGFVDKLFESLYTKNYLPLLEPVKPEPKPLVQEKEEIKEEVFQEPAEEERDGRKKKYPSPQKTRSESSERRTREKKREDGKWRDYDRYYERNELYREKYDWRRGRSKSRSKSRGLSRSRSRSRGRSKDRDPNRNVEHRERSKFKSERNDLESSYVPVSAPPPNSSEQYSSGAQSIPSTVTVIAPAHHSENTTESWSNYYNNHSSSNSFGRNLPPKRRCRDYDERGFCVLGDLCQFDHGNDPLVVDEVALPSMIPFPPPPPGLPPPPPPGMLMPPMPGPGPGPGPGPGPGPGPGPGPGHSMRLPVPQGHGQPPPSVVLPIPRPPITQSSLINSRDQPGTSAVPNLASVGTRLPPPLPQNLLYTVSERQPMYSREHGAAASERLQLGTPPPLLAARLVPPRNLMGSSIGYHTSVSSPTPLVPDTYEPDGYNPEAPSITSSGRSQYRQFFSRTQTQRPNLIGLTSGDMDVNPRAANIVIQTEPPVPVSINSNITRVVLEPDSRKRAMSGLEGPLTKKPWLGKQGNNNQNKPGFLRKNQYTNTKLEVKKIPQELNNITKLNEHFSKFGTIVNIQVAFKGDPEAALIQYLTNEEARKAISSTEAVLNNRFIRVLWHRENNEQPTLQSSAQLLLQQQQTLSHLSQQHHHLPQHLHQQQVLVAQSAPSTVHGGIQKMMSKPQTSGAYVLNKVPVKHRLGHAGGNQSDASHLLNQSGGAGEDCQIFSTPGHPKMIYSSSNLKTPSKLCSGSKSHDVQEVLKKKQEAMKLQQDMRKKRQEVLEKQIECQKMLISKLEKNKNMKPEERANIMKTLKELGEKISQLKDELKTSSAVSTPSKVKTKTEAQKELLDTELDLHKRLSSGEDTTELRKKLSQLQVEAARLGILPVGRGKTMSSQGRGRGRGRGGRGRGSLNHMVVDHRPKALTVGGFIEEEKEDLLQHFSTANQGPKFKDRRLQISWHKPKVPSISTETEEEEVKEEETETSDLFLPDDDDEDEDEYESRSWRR
# Chain of UniProt Q9UGJ1 (Q9UGJ1 whole entry, one chain of several): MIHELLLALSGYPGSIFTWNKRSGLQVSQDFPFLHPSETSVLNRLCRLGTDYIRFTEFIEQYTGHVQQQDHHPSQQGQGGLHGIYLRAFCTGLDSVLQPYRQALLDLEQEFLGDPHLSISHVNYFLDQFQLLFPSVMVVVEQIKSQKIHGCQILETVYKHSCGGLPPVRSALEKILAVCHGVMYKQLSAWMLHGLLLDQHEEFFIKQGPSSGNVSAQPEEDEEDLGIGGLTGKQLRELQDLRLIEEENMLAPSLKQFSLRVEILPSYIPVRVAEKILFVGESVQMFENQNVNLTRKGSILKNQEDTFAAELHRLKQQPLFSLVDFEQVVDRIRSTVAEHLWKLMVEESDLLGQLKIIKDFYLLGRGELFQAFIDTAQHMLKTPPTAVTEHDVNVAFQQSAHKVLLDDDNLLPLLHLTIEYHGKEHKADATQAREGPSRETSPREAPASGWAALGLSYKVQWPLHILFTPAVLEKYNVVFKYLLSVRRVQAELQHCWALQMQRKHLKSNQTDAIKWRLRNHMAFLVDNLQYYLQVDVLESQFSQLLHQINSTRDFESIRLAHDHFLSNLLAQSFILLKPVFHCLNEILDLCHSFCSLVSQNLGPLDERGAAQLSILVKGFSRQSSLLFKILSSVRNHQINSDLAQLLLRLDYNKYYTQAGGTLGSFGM
# Chain of UniProt Q9Y2W1 (Q9Y2W1 whole entry): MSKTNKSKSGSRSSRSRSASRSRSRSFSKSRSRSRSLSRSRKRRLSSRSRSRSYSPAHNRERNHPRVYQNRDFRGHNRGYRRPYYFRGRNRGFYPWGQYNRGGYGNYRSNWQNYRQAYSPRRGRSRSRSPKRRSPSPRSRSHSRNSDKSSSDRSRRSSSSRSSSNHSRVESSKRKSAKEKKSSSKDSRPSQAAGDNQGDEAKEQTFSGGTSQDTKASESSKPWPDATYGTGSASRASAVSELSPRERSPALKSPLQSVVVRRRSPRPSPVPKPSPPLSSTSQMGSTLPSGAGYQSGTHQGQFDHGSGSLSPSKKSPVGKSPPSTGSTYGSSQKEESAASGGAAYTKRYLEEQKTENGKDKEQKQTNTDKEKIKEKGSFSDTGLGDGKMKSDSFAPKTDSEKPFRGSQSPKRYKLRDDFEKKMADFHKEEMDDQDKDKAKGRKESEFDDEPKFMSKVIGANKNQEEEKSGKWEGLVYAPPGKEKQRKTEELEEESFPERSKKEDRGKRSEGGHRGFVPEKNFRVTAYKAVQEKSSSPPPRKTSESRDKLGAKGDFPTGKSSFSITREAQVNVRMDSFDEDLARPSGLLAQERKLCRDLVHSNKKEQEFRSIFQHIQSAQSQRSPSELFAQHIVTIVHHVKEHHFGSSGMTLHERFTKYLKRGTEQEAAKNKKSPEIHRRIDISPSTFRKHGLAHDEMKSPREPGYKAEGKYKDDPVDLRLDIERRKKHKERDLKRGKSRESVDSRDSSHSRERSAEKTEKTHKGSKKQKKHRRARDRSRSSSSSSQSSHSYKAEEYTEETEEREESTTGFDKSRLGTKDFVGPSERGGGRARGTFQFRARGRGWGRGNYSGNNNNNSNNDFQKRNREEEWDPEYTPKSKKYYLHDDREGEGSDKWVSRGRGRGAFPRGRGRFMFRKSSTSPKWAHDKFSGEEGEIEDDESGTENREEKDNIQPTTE
# Chain of UniProt Q9UK76 (Q9UK76 whole entry): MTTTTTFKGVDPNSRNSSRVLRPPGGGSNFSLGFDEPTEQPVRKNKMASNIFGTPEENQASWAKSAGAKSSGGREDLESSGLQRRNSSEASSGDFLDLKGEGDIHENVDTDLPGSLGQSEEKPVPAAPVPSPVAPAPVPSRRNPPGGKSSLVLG
# Chain of UniProt Q96PE7 (Q96PE7 whole entry): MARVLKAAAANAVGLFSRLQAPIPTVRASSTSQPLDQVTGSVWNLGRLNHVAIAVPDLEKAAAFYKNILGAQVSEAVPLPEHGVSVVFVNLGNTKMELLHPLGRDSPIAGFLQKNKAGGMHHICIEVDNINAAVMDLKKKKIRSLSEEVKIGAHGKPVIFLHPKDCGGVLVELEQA
# Chain of UniProt Q9H773 (Q9H773 whole entry, one chain of several): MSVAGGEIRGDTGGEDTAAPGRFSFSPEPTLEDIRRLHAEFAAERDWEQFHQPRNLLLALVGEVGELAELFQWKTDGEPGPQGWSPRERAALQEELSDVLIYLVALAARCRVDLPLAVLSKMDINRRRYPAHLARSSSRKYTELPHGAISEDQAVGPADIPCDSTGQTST
# Chain of UniProt Q9HCD5 (Q9HCD5 whole entry): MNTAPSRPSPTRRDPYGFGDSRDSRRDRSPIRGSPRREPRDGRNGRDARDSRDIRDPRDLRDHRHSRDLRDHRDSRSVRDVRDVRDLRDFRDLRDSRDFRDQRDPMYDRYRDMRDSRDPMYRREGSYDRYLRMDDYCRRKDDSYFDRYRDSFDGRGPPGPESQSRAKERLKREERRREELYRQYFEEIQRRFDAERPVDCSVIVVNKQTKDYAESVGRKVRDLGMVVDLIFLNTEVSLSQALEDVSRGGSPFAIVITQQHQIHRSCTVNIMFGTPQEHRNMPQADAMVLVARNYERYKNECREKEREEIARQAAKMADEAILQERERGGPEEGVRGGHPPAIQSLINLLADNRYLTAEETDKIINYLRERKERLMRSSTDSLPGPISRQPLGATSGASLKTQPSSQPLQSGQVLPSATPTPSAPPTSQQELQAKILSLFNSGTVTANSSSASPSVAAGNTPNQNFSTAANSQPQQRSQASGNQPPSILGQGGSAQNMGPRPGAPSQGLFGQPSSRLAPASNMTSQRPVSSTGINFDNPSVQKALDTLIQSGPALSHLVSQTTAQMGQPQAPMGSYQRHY
# Chain of UniProt Q9UHP3 (Q9UHP3 whole entry): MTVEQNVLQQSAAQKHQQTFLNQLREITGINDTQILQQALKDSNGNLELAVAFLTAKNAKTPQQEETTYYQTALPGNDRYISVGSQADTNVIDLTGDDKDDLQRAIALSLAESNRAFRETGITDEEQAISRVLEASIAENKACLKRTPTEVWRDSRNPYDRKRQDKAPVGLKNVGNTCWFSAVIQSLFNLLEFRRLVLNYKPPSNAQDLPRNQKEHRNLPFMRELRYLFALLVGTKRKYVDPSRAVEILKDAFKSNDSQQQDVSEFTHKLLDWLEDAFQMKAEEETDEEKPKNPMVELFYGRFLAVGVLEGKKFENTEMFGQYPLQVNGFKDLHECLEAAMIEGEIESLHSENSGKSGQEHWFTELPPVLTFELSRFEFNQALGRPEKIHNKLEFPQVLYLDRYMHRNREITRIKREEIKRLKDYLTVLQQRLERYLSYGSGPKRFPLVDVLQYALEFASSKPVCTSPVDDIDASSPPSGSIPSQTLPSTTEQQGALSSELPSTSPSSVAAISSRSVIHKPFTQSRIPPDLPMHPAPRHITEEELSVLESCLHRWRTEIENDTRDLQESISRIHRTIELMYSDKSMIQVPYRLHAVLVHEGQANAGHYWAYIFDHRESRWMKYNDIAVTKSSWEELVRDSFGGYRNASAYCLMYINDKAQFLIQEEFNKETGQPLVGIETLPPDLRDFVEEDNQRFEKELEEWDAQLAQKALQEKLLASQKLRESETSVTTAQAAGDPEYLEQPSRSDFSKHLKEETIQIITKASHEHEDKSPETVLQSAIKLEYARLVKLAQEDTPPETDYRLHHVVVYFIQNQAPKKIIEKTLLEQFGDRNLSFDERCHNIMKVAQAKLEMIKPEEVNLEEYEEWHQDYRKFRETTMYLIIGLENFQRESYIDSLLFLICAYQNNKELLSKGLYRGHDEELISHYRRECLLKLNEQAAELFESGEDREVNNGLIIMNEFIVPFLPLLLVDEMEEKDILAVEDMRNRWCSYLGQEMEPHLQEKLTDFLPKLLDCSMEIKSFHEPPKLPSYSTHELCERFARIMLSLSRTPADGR
# Chain of UniProt Q9BRG1 (Q9BRG1 whole entry, one chain of several): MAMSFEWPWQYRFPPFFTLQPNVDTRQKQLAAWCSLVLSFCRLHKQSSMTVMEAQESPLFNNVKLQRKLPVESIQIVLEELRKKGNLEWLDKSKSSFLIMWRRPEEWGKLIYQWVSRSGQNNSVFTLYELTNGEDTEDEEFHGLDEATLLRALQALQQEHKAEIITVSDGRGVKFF
Target,NP40-soluble protein abundance (concentration: 1mM),NP40-soluble protein abundance (concentration: 2mM),NP40-soluble protein abundance (concentration: 4mM),NP40-soluble protein abundance (concentration: 6mM),NP40-soluble protein abundance (concentration: 8mM),NP40-soluble protein abundance (concentration: 10mM)
HEBP2 (UniProt Q9Y5Z4),0.978 ± 0.012,0.9687 ± 0.0064,0.952 ± 0.023,0.957 ± 0.021,0.964 ± 0.018,0.926 ± 0.042
UniProt Q9UHP3|Q9UHP3-1|Q9UHP3-3,0.966 ± 0.013,0.997 ± 0.015,0.975 ± 0.026,0.963 ± 0.023,0.964 ± 0.013,0.971 ± 0.024
NARS2 (UniProt Q96I59),0.955 ± 0.032,0.904 ± 0.033,0.927 ± 0.036,1 ± 0.048,1 ± 0.011,0.963 ± 0.066
UniProt Q9HCJ0|Q9HCJ0-2,1.043 ± 0.0013,1.033 ± 0.0035,1.01 ± 0.013,1.01 ± 0.022,1 ± 0.016,1.02 ± 0.02
PNKP (UniProt Q96T60),1.02 ± 0.041,1.02 ± 0.054,1.1 ± 0.071,1.18 ± 0.021,1.23 ± 0.047,1.22 ± 0.079
UniProt Q9NRY4,0.9859 ± 0.0086,0.971 ± 0.035,0.999 ± 0.028,0.984 ± 0.03,0.964 ± 0.036,0.935 ± 0.024
UniProt Q9UK76,1.08 ± 0.088,1.1 ± 0.08,1.03 ± 0.067,0.982 ± 0.092,0.893 ± 0.037,0.973 ± 0.1
SIPA1 (UniProt Q96FS4),1.01 ± 0.037,1.013 ± 0.003,1.03 ± 0.025,1.05 ± 0.029,1.03 ± 0.036,1.04 ± 0.02
UniProt Q9Y320|Q9Y320-2,0.936 ± 0.038,0.89 ± 0.056,0.918 ± 0.036,0.952 ± 0.048,0.962 ± 0.04,0.95 ± 0.039
MCEE (UniProt Q96PE7),0.998 ± 0.04,1.01 ± 0.04,0.997 ± 0.046,1.06 ± 0.036,1.03 ± 0.08,1.05 ± 0.1
DDX18 (UniProt Q9NVP1),1.03 ± 0.045,1.03 ± 0.013,1.16 ± 0.046,1.24 ± 0.075,1.35 ± 0.12,1.43 ± 0.15
SRPRB (UniProt Q9Y5M8),1.05 ± 0.021,1.06 ± 0.011,1.04 ± 0.021,1.08 ± 0.014,1.04 ± 0.014,1.08 ± 0.033
UniProt Q9H773|H3BSA6,1.03 ± 0.02,1.01 ± 0.019,1.041 ± 0.0073,1.03 ± 0.015,1.01 ± 0.019,1 ± 0.022
UniProt Q9H0W9|Q9H0W9-2,0.99 ± 0.035,0.972 ± 0.036,0.973 ± 0.029,0.974 ± 0.012,0.949 ± 0.043,0.935 ± 0.037
WDR3 (UniProt Q9UNX4),1.07 ± 0.015,1.09 ± 0.1,1.33 ± 0.039,1.55 ± 0.026,1.8 ± 0.064,1.78 ± 0.15
UniProt Q9UGJ1|Q9UGJ1-2|H3BPU4,1.01 ± 0.037,1.01 ± 0.024,1.04 ± 0.05,1 ± 0.028,1 ± 0.091,1.03 ± 0.08
UniProt Q9BRG1|K7EKV4,1.04 ± 0.028,0.957 ± 0.094,1.02 ± 0.063,0.931 ± 0.043,0.982 ± 0.071,0.942 ± 0.099
UniProt Q9P1W8|Q9P1W8-2,0.9928 ± 0.0047,1.04 ± 0.041,1.02 ± 0.018,1.0109 ± 0.00039,1.0171 ± 0.00063,1.024 ± 0.0042

Target,NP40-soluble protein abundance (concentration: 1mM),NP40-soluble protein abundance (concentration: 2mM),NP40-soluble protein abundance (concentration: 4mM),NP40-soluble protein abundance (concentration: 6mM),NP40-soluble protein abundance (concentration: 8mM),NP40-soluble protein abundance (concentration: 10mM)
CPSF2 (UniProt Q9P2I0),1.01 ± 0.016,1 ± 0.053,1.03 ± 0.027,1.03 ± 0.061,1.05 ± 0.035,1.07 ± 0.055
THRAP3 (UniProt Q9Y2W1),1.11 ± 0.014,1.23 ± 0.1,1.2 ± 0.034,1.31 ± 0.044,1.32 ± 0.028,1.41 ± 0.03
STUB1 (UniProt Q9UNE7),0.989 ± 0.017,1.02 ± 0.014,0.977 ± 0.018,0.9527 ± 0.0059,0.938 ± 0.018,0.927 ± 0.019
NCOA5 (UniProt Q9HCD5),1.09 ± 0.062,1.18 ± 0.039,1.37 ± 0.081,1.73 ± 0.1,1.89 ± 0.14,2.17 ± 0.35
MRPL9 (UniProt Q9BYD2),1.04 ± 0.13,0.967 ± 0.13,1.03 ± 0.075,0.982 ± 0.09,1.01 ± 0.072,0.972 ± 0.15
UniProt Q9UG63|Q9UG63-2,1.04 ± 0.06,1.15 ± 0.065,1.41 ± 0.054,1.82 ± 0.11,2.25 ± 0.15,2.54 ± 0.26
UniProt Q9H0S4|Q9H0S4-2,0.994 ± 0.061,0.981 ± 0.022,1.11 ± 0.089,1.25 ± 0.12,1.39 ± 0.13,1.46 ± 0.14
UniProt Q9BRT2|V5IRT4,1.03 ± 0.022,1.13 ± 0.11,1.03 ± 0.016,1.0141 ± 0.00091,1.025 ± 0.0039,1.011 ± 0.0053
RBM27 (UniProt Q9P2N5),1.04 ± 0.021,1.15 ± 0.062,1.13 ± 0.05,1.24 ± 0.12,1.25 ± 0.11,1.34 ± 0.16
UniProt Q96JP5|A0A0A6YYC7|Q96JP5-2,1.01 ± 0.017,1.05 ± 0.03,1.01 ± 0.021,1.04 ± 0.068,0.987 ± 0.057,1.01 ± 0.046
UniProt Q9GZY4,0.995 ± 0.024,0.939 ± 0.041,1.01 ± 0.022,0.977 ± 0.015,0.9936 ± 0.0057,1.01 ± 0.051
UniProt Q9NZQ3|Q9NZQ3-3,1.04 ± 0.066,0.9853 ± 0.0064,1.03 ± 0.045,0.984 ± 0.029,1.02 ± 0.047,0.99 ± 0.014
DDX21 (UniProt Q9NR30),1.21 ± 0.11,1.25 ± 0.13,1.39 ± 0.23,1.55 ± 0.31,1.66 ± 0.38,1.78 ± 0.4
UniProt Q96P48|Q96P48-3,0.968 ± 0.022,0.896 ± 0.14,0.983 ± 0.07,0.903 ± 0.059,0.955 ± 0.066,0.882 ± 0.062
UniProt Q9Y5V3|Q9Y5V3-2,1 ± 0.08,1 ± 0.059,0.937 ± 0.08,0.869 ± 0.077,0.81 ± 0.027,0.858 ± 0.048
UniProt Q9Y3B4,0.976 ± 0.061,0.981 ± 0.076,0.993 ± 0.019,0.968 ± 0.016,1.05 ± 0.051,1.01 ± 0.06
YBX2 (UniProt Q9Y2T7),1.02 ± 0.029,1.06 ± 0.013,1.02 ± 0.018,1.01 ± 0.029,1.01 ± 0.036,1.038 ± 0.0094
UniProt Q9NPB8|H0Y565,1.01 ± 0.017,1.05 ± 0.034,1.02 ± 0.015,0.999 ± 0.033,0.9977 ± 0.0075,1.02 ± 0.019

# From the supplement of paper PMC6411743
